The source made the active and inactive calls.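 The calls were made as follows, unless noted: active = inhibition at or above 50% at 10 µM; inactive = inhibition below 50%.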

A short description of experiment [1]: inhibitors of TNFa-induced NFkB p65 translocation, primary screen, imaging, HUVEC, MLSMR starter and 10KST1 sets (AID 438;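 active = inhibition above 20% together with a positive visual image hit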;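 also: compound added about 3h40 before a 20 min TNFalpha stimulation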;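 as to inhibition: signal is the nuclear over cytoplasmic p65 intensity ratio per well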). The following applies: HUVEC TNFa-induced p65 nuclear translocation; cell count: measured here: nuclei count (cytotoxicity indicator), at 2.08 µM; inhibition: at 2 µM, stronger effect = higher value, 0% TNFa-plus-vehicle, 100% no-TNFa wells.
Experiment [2] in a line: reduction of polyQ htt aggregates in cells – imaging, exon1htt(103Q)mCFP cells, high-content imaging, primary screen (AID 483;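 active = visual image review flags a hit and inhibition of aggregation exceeds 20%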;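 also: compound exposure lasted 3 days before fixation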;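 as to nuclei count: percent of the per-plate median nuclei count of sample wells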). The following applies: exon1htt(103Q)mCFP cell line, aggregate imaging, at 2 µM; inhibition of aggregation: stronger effect = higher value; nuclei count: measured here: cell count, toxicity.
Experiment [3] can be described thus: endothelial E-selectin expression blockers – imaging, HUVEC, immunofluorescence, MLSMR starter and 10KST1 sets, primary screen (AID 487;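 active = visually confirmed hit in the image check and inhibition above 20%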;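 as to inhibition: signal is fraction of cell area covered by stained E-selectin grains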;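 as to nuclei count: 100% = median nuclei count of all wells on the same plate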). As to conditions: HUVEC TNFalpha-induced E-selectin immunofluorescence imaging, at 2 µM; inhibition: stronger effect = higher value; nuclei count: measured here: cell number, toxicity.
Experiment [4] has as its target Voltage-gated potassium channel subunit beta-2 (Rattus norvegicus) (UniProt P62483). Put plainly: inhibitors of rat Kvbeta2 reductase activity – biochemical, NADPH fluorescence, primary screen (AID 622;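 active = fluorescence slope higher than the sample average by over 3 SD, cut at about -0.22 in these data, passing the limit was not always enough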;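 also: slope of raw intensity against log time taken from 70 to 1610 s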). As to conditions: recombinant KvBeta, 4-cyanobenzaldehyde reduction, at 10 µM, stronger effect = higher value.
The target is the same in experiment [5]. The experiment in a line: enhancers of rat Kvbeta2 NADPH turnover – biochemical, NADPH fluorescence, primary screen (AID 623;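 active = NADPH fluorescence slope more negative than the mean of all samples by about 3 SD, 99.7% confidence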;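 also: fluorescence intensity change per second fitted from 20 to 320 s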). As to conditions: Recombinant KvBeta, NADPH fluorescence decrease slope, 10 min; at 10 µM; stronger effect = lower value.
Experiment [6] has as its target Alpha-2C adrenergic receptor (Homo sapiens) (UniProt P18825). The experiment in a line: compounds altering alpha2C-coupled GIRK flux – cell-based, HEK293 alpha2C/GIRK1/2, thallium flux, primary screen (AID 624;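 active = fluorescence slope after compound addition differing from the mean of all screened samples at 99.7% confidence, in either direction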;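 also: slope of fluorescence ratio to pre-addition baseline per second over 15 to 24 s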). The following applies: thallium flux BTC fluorescence, at 10 µM, actives lie on both sides.
Experiment [7] in a line: blockers of RIG-like receptor reporter activation – cell-based, Sendai virus stimulus, luciferase, 10K MLSCN set, TLR/RLR signaling modifier project, primary screen (AID 602276).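 Also: firefly luciferase from ISG56 promoter only with Renilla not read in this screen; 0% = Sendai virus plus DMSO and 100% = medium plus DMSO without virus.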 As to conditions: HEK293 RL24 IRF3 luciferase reporter, at 10 µM, stronger effect = higher value.
A short description of experiment [8]: TLR3 IRF3 reporter activation blockers – cell-based, poly I:C stimulus, luciferase, 10K MLSCN set, primary screen (AID 602277;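 active = inhibition of the reporter signal at or above 50%; inactive = inhibition below 50%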). As to conditions: HEK293-TLR3 RL24 IRF3 luciferase reporter, at 10 µM, stronger effect = higher value. A general note: A reporter such as luciferase makes a cellular process visible.

Chain of Voltage-gated potassium channel subunit beta-2 (Rattus norvegicus) (P62483 whole entry, looked up): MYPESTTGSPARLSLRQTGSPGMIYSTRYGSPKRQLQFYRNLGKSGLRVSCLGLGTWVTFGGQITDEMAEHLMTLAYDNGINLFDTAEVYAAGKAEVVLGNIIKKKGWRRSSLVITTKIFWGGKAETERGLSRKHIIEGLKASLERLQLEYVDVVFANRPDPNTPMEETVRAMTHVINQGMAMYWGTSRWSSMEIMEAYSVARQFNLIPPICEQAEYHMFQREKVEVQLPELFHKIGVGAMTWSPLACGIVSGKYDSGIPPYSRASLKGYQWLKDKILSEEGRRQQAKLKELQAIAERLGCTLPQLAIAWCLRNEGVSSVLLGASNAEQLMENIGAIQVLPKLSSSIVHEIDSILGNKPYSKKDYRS
Chain of Alpha-2C adrenergic receptor (Homo sapiens) (P18825 whole entry, looked up): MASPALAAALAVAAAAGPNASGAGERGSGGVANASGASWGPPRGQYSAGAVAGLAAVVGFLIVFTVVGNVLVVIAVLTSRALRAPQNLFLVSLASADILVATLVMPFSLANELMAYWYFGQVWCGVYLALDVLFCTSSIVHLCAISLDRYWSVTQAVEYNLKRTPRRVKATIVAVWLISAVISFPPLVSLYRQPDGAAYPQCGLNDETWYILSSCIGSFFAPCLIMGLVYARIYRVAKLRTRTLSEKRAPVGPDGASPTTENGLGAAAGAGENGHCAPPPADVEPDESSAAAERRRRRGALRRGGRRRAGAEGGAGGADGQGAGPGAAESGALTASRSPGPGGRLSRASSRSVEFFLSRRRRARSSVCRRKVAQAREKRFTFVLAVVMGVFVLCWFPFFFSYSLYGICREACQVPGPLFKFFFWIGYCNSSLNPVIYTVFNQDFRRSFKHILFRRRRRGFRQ

Broadly, the inhibition is the change of the read-out against control, counted positive when it falls. As to `CCC(C)NC(=O)CCNS(=O)(=O)c1ccc(Br)cc1` (centres undefined), in experiment [1], the cell count came out at 605. Also, the inhibition was -17% (inactive) in experiment [1], -109% (inactive) in experiment [3], 3.69% (inactive) in experiment [7] and 33% (inactive) in experiment [8]. Further, the inhibition of aggregation in experiment [2] is 17.5% (inactive). Besides, the nuclei count in experiment [2] was found to be 66.3%; in experiment [3] it was 118%. For the same molecule, in experiment [4], the fluorescence slope was -0.325 (inactive). The NADPH fluorescence slope in experiment [5] was 6.7e-06 (inactive). The slope in experiment [6] was 0.00362 (inactive).
`COc1ccc(-n2nc(C(=O)NCC(=O)NCC3CCCO3)c3ccccc3c2=O)cc1` (centres undefined): the cell count in experiment [1] worked out at 355. In addition, the inhibition was -1.7% (inactive) in experiment [1], -15.9% (inactive) in experiment [3], 16.2% (inactive) in experiment [7] and 23.6% (inactive) in experiment [8]. Moreover, the inhibition of aggregation in experiment [2] is 13.1% (inactive). Further, the nuclei count in experiment [2] is 91.3%; in experiment [3], 100%. Further, the fluorescence slope in experiment [4] was -0.435 (inactive). In addition, the NADPH fluorescence slope in experiment [5] was -1.9e-05 (inactive). Also, the slope in experiment [6] was 0.0067 (inactive).
Consider `Nc1ccc(-c2ccc(N)cc2C(F)(F)F)c(C(F)(F)F)c1`, for which the cell count in experiment [1] turned out to be 510. In addition, the inhibition is -15.4% (inactive) in experiment [1], -3.6% (inactive) in experiment [3], 16.9% (inactive) in experiment [7] and 24% (inactive) in experiment [8]. For the same molecule, the inhibition of aggregation in experiment [2] was -0.4% (inactive). In addition, the figures for the nuclei count in experiment [2] and in experiment [3] were 96.5% and 101%, respectively. Further, the fluorescence slope in experiment [4] was -0.446 (inactive). In experiment [5], the NADPH fluorescence slope is -9.4e-05 (inactive). The slope in experiment [6] was 0.00482 (inactive).
Regarding `Cc1cc(C)c(C(=O)Nc2ccc(S(=O)(=O)Nc3onc(C)c3C)cc2)c(C)c1`, in experiment [1], the cell count turned out to be 680. For the same molecule, the inhibition is 0.3% (inactive) in experiment [1], -36.9% (inactive) in experiment [3], 18.6% (inactive) in experiment [7] and 22.1% (inactive) in experiment [8]. Moreover, the inhibition of aggregation in experiment [2] is -6.2% (inactive). The nuclei count in experiment [2] worked out at 113%; in experiment [3], 114%. For the same molecule, the fluorescence slope in experiment [4] is -0.493 (inactive). The NADPH fluorescence slope in experiment [5] was -2.1e-05 (inactive). Further, the slope in experiment [6] is 0.00709 (inactive).
As to `COc1cc(C2C(C#N)=C(C)NC3=C2C(=O)CC(C)(C)C3)ccc1O` (centres undefined), the cell count in experiment [1] was found to be 422. The inhibition in experiment [1] is -1.9% (inactive); in experiment [3] it was -15.6% (inactive); in experiment [7] it was 8.2% (inactive); in experiment [8], 16.9% (inactive). In addition, the inhibition of aggregation in experiment [2] was 1% (inactive). Also, the nuclei count in experiment [2] and in experiment [3] was 103% throughout. In addition, the fluorescence slope in experiment [4] is -0.453 (inactive). Further, the NADPH fluorescence slope in experiment [5] is -2e-05 (inactive). Moreover, the slope in experiment [6] is 0.00555 (inactive).
For `CCCC1CCC(C(=O)Nn2cnc3ccccc3c2=O)CC1` (centres undefined), the cell count in experiment [1] came out at 271. The inhibition is 3.9% (inactive) in experiment [1], 33.8% (inactive) in experiment [3], 6.74% (inactive) in experiment [7] and 21.4% (inactive) in experiment [8]. In experiment [2], the inhibition of aggregation was 17.1% (inactive). For the same molecule, the nuclei count amounted to 86.9% in experiment [2] and 77.6% in experiment [3]. Moreover, the fluorescence slope in experiment [4] is -0.478 (inactive). In addition, in experiment [5], the NADPH fluorescence slope is 2.4e-05 (inactive). Besides, in experiment [6], the slope is 0.00566 (inactive).
Consider `Nc1scc(-c2ccncc2)c1Cl`, for which the cell count in experiment [1] came to 349. Besides, the inhibition is -0.2% (inactive) in experiment [1], -2.4% (inactive) in experiment [3], -19.6% (inactive) in experiment [7] and -65.9% (inactive) in experiment [8]. Further, the inhibition of aggregation in experiment [2] was 23% (inactive). For the same molecule, the nuclei count in experiment [2] amounted to 94.4%; in experiment [3], 107%. Besides, in experiment [4], the fluorescence slope is -0.386 (inactive). Moreover, the NADPH fluorescence slope in experiment [5] is 1.9e-05 (inactive). In experiment [6], the slope is 0.00535 (inactive).
Regarding `CCN(C(C)=O)c1nnc(CSc2nc3ccccc3s2)s1`, in experiment [1], the cell count was found to be 531. Besides, the inhibition in experiment [1] was -15.2% (inactive); in experiment [3], -11.6% (inactive); in experiment [7], -76.7% (inactive); in experiment [8] it was -233% (inactive). Besides, in experiment [2], the inhibition of aggregation was 10.2% (inactive). Besides, the results for the nuclei count in experiment [2] and in experiment [3] were 96.4% and 119%, respectively. In addition, in experiment [4], the fluorescence slope is -0.475 (inactive). Also, the NADPH fluorescence slope in experiment [5] is 2.8e-05 (inactive). Further, the slope in experiment [6] was 0.00523 (inactive).
As for `O=C(Cn1cnc2ccccc2c1=O)NCCC(=O)N1CCN(Cc2ccccc2)CC1`, the cell count in experiment [1] came to 451. The inhibition in experiment [1] is -3.8% (inactive); in experiment [3] it was -0.7% (inactive); in experiment [7] it was 12.1% (inactive); in experiment [8] it was 24.7% (inactive). Also, in experiment [2], the inhibition of aggregation is 31.1% (inactive). In addition, the nuclei count in experiment [2] amounted to 80.5%; in experiment [3], 112%. In addition, the fluorescence slope in experiment [4] was -0.416 (inactive). For the same molecule, the NADPH fluorescence slope in experiment [5] is -9.6e-05 (inactive). Besides, the slope in experiment [6] was 0.00528 (inactive).
On to `COc1cc2c(cc1OC)CN(C(=O)CSc1nnc3scc(-c4ccccc4)n13)CC2`, for which the cell count in experiment [1] is 548. Also, the inhibition in experiment [1] is -0.3% (inactive); in experiment [3], -28.8% (inactive); in experiment [7] it was 1.32% (inactive); in experiment [8], 16.8% (inactive). Further, the inhibition of aggregation in experiment [2] was 12.8% (inactive). For the same molecule, the nuclei count in experiment [2] stood at 98.2%; in experiment [3], 109%. Moreover, the fluorescence slope in experiment [4] was -0.515 (inactive). Besides, in experiment [5], the NADPH fluorescence slope was -2.7e-05 (inactive). Also, the slope in experiment [6] was 0.00728 (inactive).
In the case of `CC1CCCCC1NC(=O)Cn1ncc2ccccc21` (centres undefined), in experiment [1], the cell count stood at 827. Besides, the inhibition is -6.9% (inactive) in experiment [1], -81.1% (inactive) in experiment [3], 11.9% (inactive) in experiment [7] and 34.8% (inactive) in experiment [8]. Moreover, the inhibition of aggregation in experiment [2] is 10.9% (inactive). The nuclei count in experiment [2] is 94%; in experiment [3] it was 123%. Further, in experiment [4], the fluorescence slope is -0.555 (inactive). Moreover, the NADPH fluorescence slope in experiment [5] is -4.8e-05 (inactive). Further, the slope in experiment [6] is 0.00699 (inactive).
For the molecule `Cc1ccc(S(=O)(=O)CCC(=O)Nc2ccc3c(c2)OCO3)cc1`, in experiment [1], the cell count worked out at 666. For the same molecule, the inhibition was -12.2% (inactive) in experiment [1], -26.9% (inactive) in experiment [3], -0.686% (inactive) in experiment [7] and 12.3% (inactive) in experiment [8]. Moreover, the inhibition of aggregation in experiment [2] is -1.1% (inactive). Also, the nuclei count in experiment [2] was determined as 131%; in experiment [3], 115%. Moreover, the fluorescence slope in experiment [4] is -0.587 (inactive). Further, the NADPH fluorescence slope in experiment [5] is -6.2e-05 (inactive). For the same molecule, the slope in experiment [6] was 0.00603 (inactive).
In the case of `CC1Cc2ccccc2N1C(=O)CSc1nc2ccccc2n1CC(=O)N1CCOCC1` (centres undefined), in experiment [1], the cell count was 468. Also, the inhibition was -0.5% (inactive) in experiment [1], -68.5% (inactive) in experiment [3], 15.4% (inactive) in experiment [7] and 2% (inactive) in experiment [8]. Besides, the inhibition of aggregation in experiment [2] is 6.9% (inactive). Also, the nuclei count in experiment [2] was 111%; in experiment [3], 110%. Moreover, the fluorescence slope in experiment [4] was -0.523 (inactive). In experiment [5], the NADPH fluorescence slope is -0.000178 (inactive). Besides, the slope in experiment [6] is 0.00303 (inactive).
On to `Cc1csc(NC(=O)CCS(=O)(=O)c2ccc(Br)cc2)n1`, for which, in experiment [1], the cell count is 721. Besides, the inhibition in experiment [1] was 0% (inactive); in experiment [3] it was 5.7% (inactive); in experiment [7], -20.4% (inactive); in experiment [8] it was -7.68% (inactive). The inhibition of aggregation in experiment [2] was -30.9% (inactive). Moreover, the results for the nuclei count in experiment [2] and in experiment [3] were 91.7% and 115%, respectively. Moreover, the fluorescence slope in experiment [4] was -0.609 (inactive). Moreover, the NADPH fluorescence slope in experiment [5] is 1.8e-05 (inactive). In addition, in experiment [6], the slope is 0.00541 (inactive).

(Values after PubChem BioAssay.)
